Test results published in PubChem BioAssay AID2113 (National Center for Advancing Translational Sciences (NCATS), 2009).
Inconclusive results are not listed. Entries that show only a call come without a potency. Active and inactive are the calls of the source. The call rests on the fitted dose curve; in most records, active means well fitted curve in either direction with a large enough effect; inconclusive means small, poorly fitted or top-dose-only effect; inactive means no such curve, though single readings can be large or run the other way.

Target: Lysosomal alpha-glucosidase (Homo sapiens) (UniProt P10253)
Test: Confirmation of Inhibitors and Activators of Human alpha-Glucosidase From Spleen Homogenate;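 on potency: fluorescence of 4-methylumbelliferone released from a fluorogenic glucopyranoside substrate at pH 5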
Settings: alpha-glucosidase enzyme activity; series mostly up to 60.5 µM
Method in brief: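 Compounds titrated against spleen-homogenate alpha-glucosidase, pH 5.0, 1 mM 4-MU-glucoside substrate, 37 C for 40 min. Fluorescence after pH 10 stop, normalised to no-enzyme and enzyme controls; Hill-equation AC50.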
Potency means the concentration at half of the fitted maximal effect.

| SMILES | Potency |
| --- | --- |
| CCCN1CNc2c(c(=O)[nH]c(=S)n2CCc2ccc(Cl)cc2Cl)C1 | 22.4 µM (active) |
| COc1ccc(CCN2CNc3c(c(=O)n(C)c(=O)n3C)C2)cc1OC | inactive |
| Cc1csc(-c2cc3ccccc3oc2=O)n1 | 31.6 µM (active) |
| CCC(C)NC(=O)CCC(=O)Nc1ccc2nc(N3CCOCC3)cc(C)c2c1 (configuration not stated) | inactive |
| NC(=NCc1ccccc1)NC(=O)c1nc(Cl)c(N)nc1N | inactive |
| CCCN1CNc2c(c(=O)[nH]c(=S)n2-c2ccccc2Cl)C1 | inactive |
| CCc1sc(-c2cc3ccccc3oc2=O)nc1-c1cc(C)ccc1C | 31.6 µM (active) |
| CCc1sc(-c2cc3cccc(OC)c3oc2=O)nc1-c1cc(C)ccc1C | 15.8 µM (active) |
| CCCN1CNc2c(c(=O)[nH]c(=S)n2CCc2ccccc2OC)C1 | 44.7 µM (active) |
| Cc1cccn2c(=O)c3cc(C#N)c(=NC(=O)c4cccs4)n(CCCOC(C)C)c3nc12 | inactive |
| C=CCSc1nc(-c2ccc3c(c2)OCO3)cc(C(F)(F)F)c1C#N | inactive |
| CCCN1CNc2c(c(=O)[nH]c(=S)n2CCc2cccc(Cl)c2Cl)C1 | 25.1 µM (active) |
| O=C1Cc2cc(S(=O)(=O)N3CCN(c4ccc([N+](=O)[O-])cc4)CC3)ccc2N1 | 3.66 µM [inhibitor] (active) |
| CCCN1CNc2c(c(=O)[nH]c(=S)n2CCc2ccc(C)c(C)c2)C1 | 20 µM (active) |
| O=C(COc1ccc2ccccc2c1)N1CCN(C(=O)c2ccco2)CC1 | inactive |
| Cc1nc(-n2nnc(CO)c2CO)nc2c1CCC2 | inactive |
| O=c1cc(-c2ccccc2)[nH]c2[nH]n(-c3ccccc3)c(=O)c12 | inactive |
